Assay outcomes deposited in PubChem by National Center for Advancing Translational Sciences (NCATS).
D1 agonist – agonists of human D1 dopamine receptor; HEK293 T-REx D1 cells, calcium flux, agonist mode; activation, % at 2 µM; 360,000 compounds, 1% hits
Target sequence (P21728 whole entry, looked up): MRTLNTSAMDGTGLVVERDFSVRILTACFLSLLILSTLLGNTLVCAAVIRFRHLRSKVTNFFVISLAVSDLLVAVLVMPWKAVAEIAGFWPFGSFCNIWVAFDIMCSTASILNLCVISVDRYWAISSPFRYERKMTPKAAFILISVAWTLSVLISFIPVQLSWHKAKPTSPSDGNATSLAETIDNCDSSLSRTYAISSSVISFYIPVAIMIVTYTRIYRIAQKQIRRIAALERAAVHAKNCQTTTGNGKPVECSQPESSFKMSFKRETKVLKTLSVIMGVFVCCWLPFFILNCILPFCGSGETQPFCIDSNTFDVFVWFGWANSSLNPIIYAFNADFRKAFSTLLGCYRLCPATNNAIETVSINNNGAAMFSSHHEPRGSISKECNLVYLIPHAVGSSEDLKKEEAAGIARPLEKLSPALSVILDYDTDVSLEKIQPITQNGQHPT
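Inducible HEK293 T-REx D1 cells, force-coupled to calcium signalling, were plated at 4000 cells/well with tetracycline and held overnight at 30 C. After no-wash calcium dye loading, compound-evoked calcium rise over 180 s flagged agonists.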
TRHR ag – activates the human TRH receptor; 360,000 compounds, 0.18% hits; activation, % at 2 µM; P34981; TRHR cells, calcium flux fluo-8, FDSS agonist mode
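Read-out: compound-evoked intracellular calcium rise in TRHR cells, fluo-8 dye, kinetic FDSS fluorescence at 1 s/cycle following a 10-cycle baseline. Cells cultured overnight before dye loading (30 min–1.5 h, RT).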
D1 potentiator – enhances dopamine response at the human D1 receptor | P21728 | HEK293 TREx D1 cells, calcium flux, dopamine EC20 potentiation | potentiation, % at 10 µM | 360,000 compounds, 0.036% hits; in the data active = potentiation above about 30%
TRHR PAM – TRH receptor (human) allosteric enhancement | TRHR cells, fluo-8 calcium fluorescence, EC20 TRH enhancement | 360,000 compounds, 0.66% hits | enhancement, % at 2 µM | AID 493056; in the data active = enhancement above about 30%
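TRHR-expressing cells loaded with fluo-8 calcium dye were read kinetically (ex 480/em 530) during compound addition, then stimulated with an EC20 of TRH (10 nM final). Enhancement of the Gq-mediated intracellular calcium response was scored.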
D1 antag – human D1 dopamine receptor antagonism; 360,000 compounds, 3.2% hits; HEK293 TREx D1 cells, calcium flux, dopamine EC80; active compounds read low; AID 504652; activity change, negative = inhibition, % at 10 µM; in the data active = activity change below about -30%
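Calcium flux readout: force-coupled, inducible Hek293 Trex D1 line, cells induced overnight at 30 C with tetracycline, dye-loaded 30–90 min at RT. Antagonism scored against EC80 dopamine challenge given 180 s after compound.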
Each line names hits and unclear results; the compound was inactive in the other large screens. Only some compounds are listed: those with a hit (about 4.7% of all), similar ones and a draw of the others. Rule as the data show it, unless noted: active = activation above about 30%; inactive = the rest.

Clc1ccc(Cl)c(OCCCCNCc2ccccc2)c1	D1 agonist 80.7, D1 antag -58.3
CC(=O)Nc1ccc(N2CCN(c3ccc(F)cc3)CC2)cc1	TRHR PAM 33
O=S(=O)(c1ccc(F)cc1)N1CCN(C(=S)NC2CC2)CC1	none (no result: D1 potentiator)
COc1ccccc1CNS(=O)(=O)c1cc(C(=O)Nc2cccc(C(F)(F)F)c2)ccc1F	none
CN1/C(=C\C(=O)Nc2ccc(F)cc2)C(C)(C)c2ccccc21	none
O=c1c(S(=O)(=O)c2ccccc2)cn(Cc2ccc(F)cc2)c2cc(N3CCCCC3)c(F)cc12	D1 antag -44
CCOC(=O)c1c(C)oc2nc(C)nc(NCCCN3CCN(c4ccccc4)CC3)c12	none
Cc1ccc2[nH]c3c(NCCN4CCOCC4)ncnc3c2c1	none
CC(=O)Nc1ccc(Nc2ncnc3c2cnn3-c2ccc(C)cc2C)cc1	none (no result: D1 antag)
CCc1ccc(NC(=O)CC2C(=O)N(c3ccc(OC)cc3)C(=O)N2Cc2cccs2)cc1 (configuration not stated)	none
CCc1ccc(OCC(=O)NC(Cc2c[nH]c3ccccc23)C(=O)O)cc1 (configuration not stated)	none
COC(=O)c1sc2cc(C(F)(F)F)cnc2c1-c1ccccn1	TRHR PAM 31
COC(=O)c1ccc(S(=O)(=O)NCc2ccc(OC)cc2)n1C	none
O=c1oc2cc(O)ccc2cc1S(=O)(=O)c1ccccc1	none
COc1ccc(NC2=NC3(CCCCC3)N=C(N)N2)cc1	D1 antag -87.3
O=C(Nc1ccc(Cl)cc1)Nc1ccccc1CC[N+](=O)[O-]	D1 agonist 35, D1 antag -39
CCOC(=O)Nc1sc(C)nc1-c1ccccc1	D1 antag -49.2
Cc1ccc(C)c(Nc2nc3nonc3nc2Nc2cccc(C)c2C)c1	D1 antag -31
O=C(Nc1ccc(F)cc1)c1ccc2c(c1)NC(=O)c1ccccc1S2	none
Cc1c(Cl)ccc2sc(N3CCN(C(=O)c4ccco4)CC3)nc12	none (no result: D1 antag)
COc1ccc(CN2CCN(CCCc3ccccc3)C(CCO)C2)c(OC)c1 (configuration not stated)	none
C/C(=N/NC(=O)c1ccc2c(c1)OCCO2)c1ccc([N+](=O)[O-])cc1	D1 antag -52
CCOC(=O)c1ccc(NC(=O)c2nc(S(=O)(=O)Cc3ccccc3)ncc2Cl)cc1	D1 antag -45.2
C=CCn1cnnc1SCC(=O)Nc1cccnc1Cl	none
O=C(Nc1cccc(F)c1)C1CCN(c2nnnn2-c2ccccc2)CC1	D1 antag -30.4
CCOc1ccc(S(=O)(=O)N2CCCC(C(=O)NCc3cccnc3)C2)cc1 (configuration not stated)	D1 antag -31
C=CCNC(=O)c1onc(CSc2cccc3ccccc23)c1C(=O)O	TRHR PAM 33
CCOC(=O)c1nn(-c2ccc(OC)cc2)c(=O)c2c(NC(=O)Cc3ccccc3)scc12	none
CCOC(=O)C1CCN(C(=O)c2ccc(CNS(=O)(=O)c3ccc(C)cc3)cc2)CC1	D1 antag -36.6
Cc1ccc(Cl)cc1Nc1nn2c(=O)c3ccc(C(=O)NC(C)c4ccccc4)cc3nc2s1 (configuration not stated)	D1 antag -54.3
CCOc1ccc(C(=O)NCc2cccs2)cc1	none
Cc1ccc2c(c1)C1CN(C)CCC1N2C(=O)COc1ccc(N(C)S(=O)(=O)c2cccs2)cc1 (configuration not stated)	D1 antag -35.8
O=C(O)c1ccc2nc(-c3cc4cccc(O)c4oc3=O)[nH]c2c1	none
CCN(CC)c1nc(-c2ccc(C(C)(C)C)cc2)nc2ccccc12	none
CCOc1ccc(Cl)cc1C1CC(=O)Nc2cc(OC)c(OC)c(OC)c21 (configuration not stated)	none
Cc1sc2nc(C)n(/N=C/c3ccc(O)cc3O)c(=O)c2c1C	D1 antag -84
COc1ccc(Cn2ccnc2SCC(=O)Nc2ccccc2F)cc1	D1 antag -31
Cn1c(=O)c2c(nc(SCC(=O)Nc3ccc(F)c(F)c3)n2Cc2ccccc2F)n(C)c1=O	none
CN1CCCC1CCNS(=O)(=O)c1ccc(Br)cc1 (configuration not stated)	D1 antag -33
Cc1ccc(NS(=O)(=O)c2cccc(C(=O)NCCCn3ccnc3)c2)cc1	none
CCOCCc1nn2c(=O)cc(COC(=O)CNC(=O)c3cccc(C)c3)nc2s1	none
Brc1ccccc1OCCNCc1ccccc1	D1 antag -75.2
Cc1ccc(NC(=S)Nc2ccc(Br)cc2)cc1	D1 antag -33
COc1ccc(-c2noc(-c3ccc(NCC4CCCO4)c([N+](=O)[O-])c3)n2)cc1 (configuration not stated)	D1 antag -58
Cc1cc(-c2nnc(SCc3ccccn3)o2)no1	TRHR PAM 31.2
OCC1C2c3ccccc3C(c3ccccc32)C1CO (configuration not stated)	none
C/C(CC(=O)NC1CCCC1)=N\NC(=O)c1ccc([N+](=O)[O-])c(Cl)c1	TRHR PAM 37.6
CCN(CCCNC(=O)CSc1cc(=O)n(C)c2cc(Cl)ccc12)c1ccccc1	none
Nc1ncc(S(=O)(=O)NCc2ccccc2F)cn1	none
Cc1nc(N2CCOCC2)c2c(C(=O)N3CCN(c4ccc(Cl)cc4)CC3)c(C)oc2n1	none
CC(C)c1ccc(NC(=O)N2c3ccccc3Sc3ccccc32)cc1	none
CN1CCN(c2ccc(NC(=O)c3ccco3)cc2Cl)CC1	D1 antag -38
Cc1ccc2c(CNC3CCCCC3)c(C(=O)O)n(Cc3ccc(F)cc3)c2c1	none
NCCC(=O)NCCc1cnc[nH]1	none
CCn1c2c(c(C)cc1=O)C(=O)CC(C)(C)C2	TRHR PAM 34
CCOC(=O)c1c(NC(=O)COc2ccc(Br)cc2)sc2c1CCCC2	none
CC1CCCN(C(=O)CN(c2ccccc2)S(=O)(=O)c2ccc(F)cc2)C1 (configuration not stated)	none (no result: D1 potentiator)
CN1CCN(c2nc(-c3cccnc3)nc3scc(-c4ccccc4)c23)CC1	none
O=C1C(=O)N(c2ccccc2)C(c2ccccc2[N+](=O)[O-])/C1=C(\O)c1ccccc1 (configuration not stated)	none
N#Cc1ccc(NC(=O)Nc2ccc(Cl)cc2)cc1	D1 agonist 31, D1 antag -41
CN(c1ccc(C(=O)Nc2cccnc2)cc1)S(=O)(=O)c1ccccc1	none
CC(C)c1ccc(NC(=O)COC(=O)CSc2nnc(N)s2)cc1	none
